# Measurements as given in PubChem BioAssay (NCATS).
# Several values for one entry are separate records, joined by “and”; a condition that tells them apart may be missing. Equal values may be shown once. Records with an inconclusive call do not appear. Where a call stands in place of a potency, no number is given. Activity calls are given as the source filed them. Calls come from the whole dose curve.
# How the values were obtained:
# [1] = Cytotoxicity counterscreen for inhibitors of SARS-CoV-2 cell entry (AID 1645845); note: nearly all actives have a fitted effect of over 50% in size
# Procedure, shortened: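 48 h compound treatment (after 1 h preincubation), HEK293-ACE2 cells, 37 C/5% CO2; ATP luminescence endpoint; normalized to cell wells and media blanks.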
# [2] = Primary qHTS to identify inhibitors of SARS-CoV-2 cell entry (AID 1645846); conditions: activity change, negative = inhibition: at 57.1 µM (top of the series) unless noted; note: nearly all actives have a fitted effect of over 45% in size
# Procedure, shortened: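 Data are normalized to wells receiving SARS-CoV-2-S pseudoparticles and those given bald particles. Entry signal was luciferase luminescence in stable hACE2 Expi293F cells, 48 hr post-infection, after 1 hr compound pretreatment.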
# Potency is the fitted concentration of half-maximal effect.
smiles,measurement,setting,value
CC(N=C(NC#N)Nc1ccncc1)C(C)(C)C (stereo unspecified),Potency,[1],inactive
same,"activity change, negative = inhibition",[2],-37.8%
COc1cc(/C=C/C(=O)O[C@H]2CC[C@]34C[C@]35CC[C@]3(C)[C@@H]([C@H](C)CCC=C(C)C)CC[C@@]3(C)[C@@H]5CC[C@H]4C2(C)C)ccc1O,Potency,[1],inactive
same,Potency,[2],inactive
CC1CCN(CCCC(=O)c2ccc(F)cc2)CC1,Potency,[1],inactive
same,"activity change, negative = inhibition",[2],-25%
CCN1CCN(C(=O)N[C@@H](C(=O)N[C@@H]2C(=O)N3[C@@H]2SC(C)(C)[C@H]3C(=O)O)c2ccccc2)C(=O)C1=O,Potency,[1],inactive
same,Potency,[2],inactive
CCCCC(CC)CNC(=O)CC(C)OC(=O)CCC(=O)O (stereo unspecified),Potency,[1],inactive
same,Potency,[2],inactive
NC(N)=NS(=O)(=O)c1ccc(N)cc1,Potency,[1],inactive
same,Potency,[2],inactive
COc1nccnc1NS(=O)(=O)c1ccc(N)cc1,Potency,[1],inactive
same,Potency,[2],inactive
COC(=O)c1cc(Cl)ccc1NS(=O)(=O)C(F)(F)F,Potency,[1],inactive
same,Potency,[2],inactive
NCCCC[C@H](N[C@@H](CCc1ccccc1)C(=O)O)C(=O)N1CCC[C@H]1C(=O)O,Potency,[1],inactive
same,"activity change, negative = inhibition",[2],-27.7%
CC(=O)NCc1c(I)c(NC(C)=O)c(I)c(C(=O)O)c1I,Potency,[1],inactive
same,Potency,[2],inactive
CCOC(=O)/C=C(C)/C=C/C=C(C)/C=C/c1c(C)cc(OC)c(C)c1C,Potency,[1],inactive
same,"activity change, negative = inhibition",[2],-11.5%
Cc1cccn2c(=O)c(-c3nnn[nH]3)cnc12,Potency,[1],inactive
same,Potency,[2],inactive
CN(C)c1ccc2nc3ccc(=[N+](C)C)cc-3sc2c1,Potency,[1],7.08 µM (active)
same,Potency,[2],8.91 µM (active) and 7.08 µM (active)
CCn1nc(C(=O)O)c(=O)c2cc3c(cc21)OCO3,Potency,[1],inactive
same,Potency,[2],inactive
N#CSCC(=O)O,Potency,[1],inactive
same,Potency,[2],inactive
COC(=O)c1cccnc1,Potency,[1],inactive
same,Potency,[2],inactive
O=C(CS(=O)Cc1ccco1)NC/C=C\COc1cc(CN2CCCCC2)ccn1 (stereo unspecified),Potency,[1],inactive
same,Potency,[2],inactive
CCC[C@@H]1C[C@@H](C(=O)N[C@@H]([C@H]2O[C@H](SC)[C@H](O)[C@@H](O)[C@H]2O)[C@H](C)Cl)N(C)C1,Potency,[1],inactive
same,"activity change, negative = inhibition",[2],-7.46%
COCCOC(=O)C1=C(C)NC(C)=C(C(=O)OC(C)C)C1c1cccc([N+](=O)[O-])c1 (stereo unspecified),Potency,[1],inactive
same,"activity change, negative = inhibition",[2],-23.8%
CC1COc2c(N3CCN(C)CC3)c(F)cc3c(=O)c(C(=O)O)cn1c23 (stereo unspecified),Potency,[1],inactive
same,"activity change, negative = inhibition",[2],-0.258%
C[N+]1(C)[C@@H]2CC(OC(=O)[C@H](CO)c3ccccc3)C[C@H]1[C@@H]1O[C@@H]12 (stereo partly specified),Potency,[1],inactive
same,Potency,[2],inactive
Cc1c(C(C)C)c(=O)n(-c2ccccc2)n1C,Potency,[1],inactive
same,"activity change, negative = inhibition",[2],-4.29%
CCCC(=O)O[C@]1(C(=O)CO)CC[C@H]2[C@@H]3CCC4=CC(=O)CC[C@]4(C)[C@H]3[C@@H](O)C[C@@]21C,Potency,[1],inactive
same,"activity change, negative = inhibition",[2],-10%
CN1CCN(CC(=O)N2c3ccccc3C(=O)Nc3cccnc32)CC1,outcome,[1],inactive [at 5.25 µM]
same,outcome,[2],inactive [at 5.25 µM]
CCCC(=O)O[C@]1(C(=O)COC(=O)CC)CC[C@H]2[C@@H]3CCC4=CC(=O)CC[C@]4(C)[C@H]3[C@@H](O)C[C@@]21C,Potency,[1],inactive
same,"activity change, negative = inhibition",[2],-22.2% [at 27.1 µM]
CO[C@@]1(NC(=O)C2SC(=C(C(N)=O)C(=O)O)S2)C(=O)N2C(C(=O)O)=C(CSc3nnnn3C)CS[C@@H]21 (stereo partly specified),Potency,[1],inactive
same,"activity change, negative = inhibition",[2],4.49%
CC(=O)O[C@@H]1CC2C3CCc4cc(OC(=O)c5ccccc5)ccc4C3CCC2(C)[C@H]1OC(C)=O (stereo partly specified),Potency,[1],inactive
same,"activity change, negative = inhibition",[2],4.28%
CC(C)(C)NCC(O)COc1ccccc1OCC1CCCO1 (stereo unspecified),Potency,[1],inactive
same,"activity change, negative = inhibition",[2],4.08%
Nc1ccc(S(=O)(=O)c2ccc(N)cc2)cc1,Potency,[1],inactive
same,Potency,[2],inactive
CN(C)CCOC(=O)C(c1ccccc1)C1(O)CCCC1 (stereo unspecified),Potency,[1],inactive
same,"activity change, negative = inhibition",[2],1%
CC(=O)Nc1ccc(C(=O)O)cc1,Potency,[1],inactive
same,Potency,[2],inactive
COc1ccc(-c2ccc3cc(C(=O)O)ccc3c2)cc1C12CC3CC(CC(C3)C1)C2,Potency,[1],inactive
same,"activity change, negative = inhibition",[2],-13.5% and -15.7%
CC(=O)[C@H]1CC[C@H]2[C@@H]3C[C@H](C)C4=CC(=O)CC[C@]4(C)[C@H]3[C@@H](O)C[C@]12C,Potency,[1],inactive
same,Potency,[2],inactive
COc1cc(OC)c(C(=O)CCCN2CCCC2)c(OC)c1,Potency,[1],inactive
same,"activity change, negative = inhibition",[2],-26.6%
O=P(O)(O)C(O)(Cn1ccnc1)P(=O)(O)O,Potency,[1],inactive
same,outcome,[2],inactive [at 5.25 µM]
CCCCCC[C@@H](CCC)C(=O)O,Potency,[1],inactive
same,Potency,[2],inactive
CCC(Cc1c(I)cc(I)c(N)c1I)C(=O)O (stereo unspecified),Potency,[1],inactive
same,Potency,[2],inactive
CCCCCCCCCCCCOCCO,Potency,[1],inactive
same,"activity change, negative = inhibition",[2],-19.3%
Cc1c(N(C)CS(=O)(=O)O)c(=O)n(-c2ccccc2)n1C,Potency,[1],inactive
same,"activity change, negative = inhibition",[2],1.77%
O=C(OCc1ccccc1)c1ccccc1,Potency,[1],inactive
same,Potency,[2],inactive
CN/C(=C\[N+](=O)[O-])NCCSCc1csc(CN(C)C)n1,Potency,[1],inactive
same,Potency,[2],inactive
CCN1CCCC1CNC(=O)c1cc(S(=O)(=O)CC)c(N)cc1OC (stereo unspecified),Potency,[1],inactive
same,"activity change, negative = inhibition",[2],4.53% and -0.585%
NS(=O)(=O)c1cc(-c2nn[nH]n2)c(NCc2cccs2)cc1Cl,Potency,[1],inactive
same,"activity change, negative = inhibition",[2],-3.88%
